According to the supplement of paper PMC6411743:
± gives the standard deviation of the averaged measurements. The full data set covers some 5,400 targets. This sample favours those with the largest changes.

Target: T1, UniProt Q13188|Q13188-2
T1 sequence (whole entry): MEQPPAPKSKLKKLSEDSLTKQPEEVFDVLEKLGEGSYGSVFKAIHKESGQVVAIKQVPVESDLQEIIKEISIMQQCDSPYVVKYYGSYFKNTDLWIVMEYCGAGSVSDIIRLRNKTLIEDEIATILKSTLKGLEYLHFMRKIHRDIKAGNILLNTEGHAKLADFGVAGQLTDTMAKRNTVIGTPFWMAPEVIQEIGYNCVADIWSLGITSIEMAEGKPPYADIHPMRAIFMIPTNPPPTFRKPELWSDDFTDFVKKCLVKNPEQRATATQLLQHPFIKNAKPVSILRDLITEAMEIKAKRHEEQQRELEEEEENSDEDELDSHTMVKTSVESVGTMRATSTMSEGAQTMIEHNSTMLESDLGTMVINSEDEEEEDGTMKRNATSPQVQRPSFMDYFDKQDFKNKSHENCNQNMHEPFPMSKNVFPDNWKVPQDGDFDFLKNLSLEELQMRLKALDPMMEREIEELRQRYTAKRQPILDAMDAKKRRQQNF
Assay: NP40-soluble protein abundance relative to vehicle (solubility fold change) (ratio); higher = more soluble protein in presence of GTP
Procedure: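 Solubility proteome profiling in Jurkat crude lysate. Lysate was treated with Mg-GTP (0.1-10 mM) for 10 min at room temperature and 3 min at 37 °C, then solubilised with 0.8% NP40 and benzonase, followed by ultracentrifugation. Proteins were quantified by TMT10 LC-MS/MS; the value is the NP40-soluble abundance relative to the NP40-processed vehicle, from 3 independent experiments.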

## Nc1nc2c(ncn2[C@@H]2O[C@H](COP(=O)(O)OP(=O)(O)OP(=O)(O)O)[C@@H](O)[C@H]2O)c(=O)[nH]1 [guanosine triphosphate]
concentration: 0.1mM
  NP40-soluble protein abundance: 0.978 ± 0.064
concentration: 0.5mM
  NP40-soluble protein abundance: 0.985 ± 0.036
concentration: 1mM
  NP40-soluble protein abundance: 0.98 ± 0.057
concentration: 2mM
  NP40-soluble protein abundance: 0.982 ± 0.048
concentration: 4mM
  NP40-soluble protein abundance: 0.96 ± 0.049
concentration: 6mM
  NP40-soluble protein abundance: 0.948 ± 0.052
concentration: 8mM
  NP40-soluble protein abundance: 0.972 ± 0.071
concentration: 10mM
  NP40-soluble protein abundance: 0.973 ± 0.088
